Experimental findings from PubChem BioAssay are described below.

The source made the active and inactive calls.

Test [1] has as its system Plasmodium falciparum Sir2 (PF13_0152, Sir2A). Description: pfSir2 binders on small-molecule microarrays, primary screen, biochemical, small-molecule microarray, 635 nm fluorescence (AID 1098).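 Note: score merges spot fluorescence intensity with its signal-to-noise ratio.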 The conditions noted are these: small-molecule microarray binding, fluorescence 635 nm; higher = more signal.
The nature of test [2]: small-molecule microarray binders of probe aDKK1, primary screen, biochemical, biotinylated probe, 635/667 nm fluorescence (AID 1099).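 Note: score merges 667nm spot fluorescence with signal to noise across triplicate slides.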 The conditions noted are these: higher = more signal.
Test [3] can be described thus: small-molecule microarray binders of probe aCHRDL2, primary screen, biochemical, biotinylated probe, 635/667 nm fluorescence (AID 1100). Conditions: higher = more signal.
Test [4] in a line: splicing luciferase reporter signal modulators, primary screen, spliceosome inhibition project, cell-based, HEK293, splice +/- reporter (AID 1101).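 Note: HEK293 cells carrying a splicing-competent luciferase reporter gene; test concentration not given here.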 The conditions noted are these: luminescence, 24 h, higher = more signal, called active from +8 up or from −8 down. For orientation: Reporter assays use an easily measured gene product as a stand-in for the process of interest.
Test [5] has as its target Fibroblast growth factor 10 (Homo sapiens) (UniProt O15520). Description: FGF10 binders on small-molecule microarrays, primary screen, biochemical, small-molecule microarray, 635 nm fluorescence (AID 1102). Conditions: FGF10 binding, fluorescence 635 nm, higher = more signal.
Test [6] deals with glycogen synthase kinase-3 (GSK3A per assay name; protocol says GSK3B). Description: GSK3 binders on small-molecule microarrays, primary screen, biochemical, small-molecule microarray, 635 nm fluorescence, GSK3A (AID 1103). Note: the record names both GSK3A and GSK3B. Conditions: small-molecule microarray binding, fluorescence 635 nm; higher = more signal.
Test [7] addresses Epidermal growth factor receptor (Homo sapiens) (UniProt P00533). Description: EGFR binders on small-molecule microarrays, primary screen, biochemical, small-molecule microarray, 635 nm fluorescence (AID 1104).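 Note: score merges 667 nm emission intensity with spot signal to noise over triplicate slides.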 The conditions noted are these: EGFR binding, higher = more signal.
Test [8] has as its target Follistatin-related protein 3 (Homo sapiens) (UniProt O95633). Description: FSTL3 binders on small-molecule microarrays, primary screen, biochemical, small-molecule microarray, 635 nm fluorescence (AID 1105).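 Note: score merges emission near 667 nm and signal to noise per printed spot across three slides.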 Conditions: FSTL3 binding, higher = more signal.
The target in test [9] is Dickkopf-related protein 1 (Homo sapiens) (UniProt O94907). Description: DKK1 binders on small-molecule microarrays, primary screen, biochemical, small-molecule microarray, 635 nm fluorescence scan (AID 1106).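 Note: score merges emission near 667 nm with signal to noise over three replicate slides.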 Conditions: DKK1 binding, higher = more signal.
Dickkopf-related protein 1 (Homo sapiens), sequence (O94907 whole entry, looked up): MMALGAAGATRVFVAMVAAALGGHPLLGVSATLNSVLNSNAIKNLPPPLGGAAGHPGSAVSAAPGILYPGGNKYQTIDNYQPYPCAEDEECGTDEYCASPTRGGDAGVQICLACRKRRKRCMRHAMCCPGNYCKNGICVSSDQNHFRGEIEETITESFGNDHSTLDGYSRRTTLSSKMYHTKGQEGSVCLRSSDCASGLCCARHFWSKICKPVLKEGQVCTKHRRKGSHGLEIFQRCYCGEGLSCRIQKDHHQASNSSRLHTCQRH
Test [10] relates to Inhibin beta A chain (activin A). Description: INHBA (activin A) binders on microarrays, primary screen, biochemical, small-molecule microarray, 635 nm fluorescence scan (AID 1107).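 Note: mouse activin A protein probed at 4.33 µg/mL on printed slides; score merges bound-protein fluorescence near 667 nm with spot signal-to-noise.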 The conditions noted are these: small-molecule microarray binding, higher = more signal.
Test [11] deals with Human papillomavirus type 1a protein E7 (residues 44-93). Description: HPV1a E7 fragment binders on microarrays, primary screen, biochemical, small-molecule microarray, residues 44-93, 635 nm fluorescence (AID 1108).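 Note: E7 fragment applied at 1 µg/mL in TBST for 1 h at 4 C; score combines spot fluorescence with its signal to noise ratio.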 Conditions: small-molecule microarray binding, fluorescence 635 nm; higher = more signal.
Test [12] in a line: modulators of HCV replicon luciferase signal, primary screen, HCV replication inhibitor project, Huh7 cells, luciferase reporter (AID 1109).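 Note: huh7 hepatoma cells harbouring a luciferase neomycin HCV replicon reporter; luciferase luminescence as measure of HCV replicon replication; test concentration not given here.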 The conditions noted are these: 48 h, higher = more signal. Background: In antiviral work, replicon cells carry a viral genome segment that copies itself.
Test [13] has as its target Left-right determination factor 2 (Homo sapiens) (UniProt O00292). Description: LEFTY2 binders on small-molecule microarrays, primary screen, biochemical, small-molecule microarray, 635 nm fluorescence scan (AID 1110). Conditions: LEFTY2 binding, higher = more signal.
The target of test [14] is Calmodulin-1 (Homo sapiens) (UniProt P0DP23). Description: CALM1 binders on microarrays, EGTA buffer, profiling panel, biochemical, small-molecule microarray, Cy5-labelled CALM1 (AID 1111).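 Note: labelled calmodulin applied in Tris saline Tween buffer holding calcium plus EGTA and DTT.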 Conditions: Cy5-CALM1 binding fluorescence, higher = more signal.
For test [15] the target is unchanged. Description: calcium-bound CALM1 binders on microarrays, profiling panel, artefact control for SMM control-protein annotation, biochemical, small-molecule microarray, Cy5-labelled CALM1, plus calcium (AID 1112).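 Note: score merges spot fluorescence with signal to noise from triplicate slides.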 Conditions: Cy5-CALM1 binding fluorescence, higher = more signal.
Test [16] is described as follows: small-molecule microarray binders of probe aWnt5a, primary screen, biochemical, biotinylated probe, 635/667 nm fluorescence (AID 1113).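 Note: score merges 667 nm fluorescence intensity with signal-to-noise per printed feature.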 Conditions: higher = more signal.
Test [17] is described as follows: small-molecule microarray binders of probe aShh, primary screen, biochemical, biotinylated probe, 635/667 nm fluorescence (AID 1114).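 Note: probe is biotin-labelled aShh protein from a stem cell growth factor screen; measures binding of labelled protein to compounds printed on the slide; score merges feature fluorescence at 667 nm with signal-to-noise.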 The conditions noted are these: higher = more signal.
A short description of test [18]: small-molecule microarray binders of probe aNog, primary screen, biochemical, biotinylated probe, 635/667 nm fluorescence (AID 1115).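 Note: probe is biotinylated aNog protein used at 0.15 µg/mL for 1 h at 4 C; z-score combines 667 nm fluorescence of each spot with its signal to noise.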 The conditions noted are these: higher = more signal.
The target in test [19] is Torsin-1A-interacting protein 1 (Homo sapiens) (UniProt Q5JTV8). Description: LAP1 binders from COS7 cell lysate, primary screen, small-molecule microarray, 635/667 nm fluorescence (AID 1116). Conditions: COS7-hLAP1 lysate binding, 635 nm fluorescence, higher = more signal.
Torsin-1A-interacting protein 1 (Homo sapiens), sequence (Q5JTV8 whole entry, looked up): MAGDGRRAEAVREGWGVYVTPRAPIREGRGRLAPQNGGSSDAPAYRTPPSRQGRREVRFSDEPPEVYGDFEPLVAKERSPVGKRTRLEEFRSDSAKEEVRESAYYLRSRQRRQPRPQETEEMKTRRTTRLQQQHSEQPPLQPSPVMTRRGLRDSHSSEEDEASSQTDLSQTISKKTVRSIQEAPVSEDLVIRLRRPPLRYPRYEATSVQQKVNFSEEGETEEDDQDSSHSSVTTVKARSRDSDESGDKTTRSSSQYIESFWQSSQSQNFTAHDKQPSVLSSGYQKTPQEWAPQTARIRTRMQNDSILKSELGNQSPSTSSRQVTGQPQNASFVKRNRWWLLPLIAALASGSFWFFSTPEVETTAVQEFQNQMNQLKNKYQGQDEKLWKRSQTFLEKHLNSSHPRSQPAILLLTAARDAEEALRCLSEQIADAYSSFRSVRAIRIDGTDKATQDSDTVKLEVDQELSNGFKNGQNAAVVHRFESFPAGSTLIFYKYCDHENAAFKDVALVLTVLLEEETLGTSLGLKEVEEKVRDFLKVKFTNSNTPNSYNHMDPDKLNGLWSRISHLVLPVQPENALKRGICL
Test [20] concerns the target Alpha-bungarotoxin (Bungarus multicinctus) (UniProt P60615). Description: alpha-bungarotoxin binders on microarray, profiling panel, artefact control for SMM control protein annotation, biochemical, small-molecule microarray, Alexa647 label, 635/667 nm fluorescence (AID 1117). Conditions: alpha-BTX-A647 binding fluorescence, higher = more signal.

Left-right determination factor 2 (Homo sapiens), sequence (O00292 whole entry, looked up): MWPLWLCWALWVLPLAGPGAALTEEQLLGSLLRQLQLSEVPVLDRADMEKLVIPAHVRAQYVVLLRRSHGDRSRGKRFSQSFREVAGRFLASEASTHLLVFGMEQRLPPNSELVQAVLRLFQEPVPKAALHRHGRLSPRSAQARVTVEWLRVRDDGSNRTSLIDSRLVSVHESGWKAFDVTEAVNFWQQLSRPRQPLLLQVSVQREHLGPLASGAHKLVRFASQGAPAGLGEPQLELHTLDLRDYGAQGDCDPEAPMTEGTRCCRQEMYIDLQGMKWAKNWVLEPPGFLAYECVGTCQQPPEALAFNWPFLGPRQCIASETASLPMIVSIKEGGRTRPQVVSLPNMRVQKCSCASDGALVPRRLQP
Fibroblast growth factor 10 (Homo sapiens), sequence (O15520 whole entry, looked up): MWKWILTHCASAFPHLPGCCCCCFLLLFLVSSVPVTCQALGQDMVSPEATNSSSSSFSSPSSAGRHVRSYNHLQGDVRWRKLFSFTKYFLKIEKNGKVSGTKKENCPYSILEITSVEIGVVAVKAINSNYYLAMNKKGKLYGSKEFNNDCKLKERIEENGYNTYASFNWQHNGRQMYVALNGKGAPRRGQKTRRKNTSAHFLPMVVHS
Epidermal growth factor receptor (Homo sapiens), sequence (P00533 whole entry, looked up): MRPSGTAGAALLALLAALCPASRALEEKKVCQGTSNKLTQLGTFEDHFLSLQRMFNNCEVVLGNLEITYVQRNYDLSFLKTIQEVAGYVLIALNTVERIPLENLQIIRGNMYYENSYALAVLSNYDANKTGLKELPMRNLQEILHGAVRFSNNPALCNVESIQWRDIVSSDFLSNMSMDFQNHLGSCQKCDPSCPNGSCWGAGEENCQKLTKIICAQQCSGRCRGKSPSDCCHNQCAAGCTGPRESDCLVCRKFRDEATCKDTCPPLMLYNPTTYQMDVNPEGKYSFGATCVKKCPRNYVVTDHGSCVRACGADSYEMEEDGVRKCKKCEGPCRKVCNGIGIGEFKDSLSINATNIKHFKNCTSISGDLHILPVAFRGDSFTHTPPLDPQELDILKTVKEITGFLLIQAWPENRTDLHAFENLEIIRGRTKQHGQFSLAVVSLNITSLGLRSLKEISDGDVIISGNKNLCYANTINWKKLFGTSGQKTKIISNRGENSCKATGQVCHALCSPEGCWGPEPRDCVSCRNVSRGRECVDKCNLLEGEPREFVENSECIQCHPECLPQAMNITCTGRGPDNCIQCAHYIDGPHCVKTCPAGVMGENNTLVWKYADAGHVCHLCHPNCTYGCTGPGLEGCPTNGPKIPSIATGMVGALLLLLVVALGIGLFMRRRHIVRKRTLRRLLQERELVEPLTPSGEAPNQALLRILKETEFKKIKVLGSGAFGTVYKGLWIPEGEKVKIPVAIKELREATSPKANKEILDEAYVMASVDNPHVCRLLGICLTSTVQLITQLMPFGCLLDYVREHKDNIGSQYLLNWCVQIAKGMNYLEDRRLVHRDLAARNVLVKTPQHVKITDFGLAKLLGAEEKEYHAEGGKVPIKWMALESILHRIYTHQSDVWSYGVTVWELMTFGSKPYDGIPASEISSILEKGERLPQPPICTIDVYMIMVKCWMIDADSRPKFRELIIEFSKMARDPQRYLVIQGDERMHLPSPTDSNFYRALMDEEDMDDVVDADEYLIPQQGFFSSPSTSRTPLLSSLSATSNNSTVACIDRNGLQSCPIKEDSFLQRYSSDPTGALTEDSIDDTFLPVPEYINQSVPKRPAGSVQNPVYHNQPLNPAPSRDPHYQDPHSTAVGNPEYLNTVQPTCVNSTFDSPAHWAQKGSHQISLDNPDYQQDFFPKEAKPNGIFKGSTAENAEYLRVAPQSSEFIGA
Follistatin-related protein 3 (Homo sapiens), sequence (O95633 whole entry, looked up): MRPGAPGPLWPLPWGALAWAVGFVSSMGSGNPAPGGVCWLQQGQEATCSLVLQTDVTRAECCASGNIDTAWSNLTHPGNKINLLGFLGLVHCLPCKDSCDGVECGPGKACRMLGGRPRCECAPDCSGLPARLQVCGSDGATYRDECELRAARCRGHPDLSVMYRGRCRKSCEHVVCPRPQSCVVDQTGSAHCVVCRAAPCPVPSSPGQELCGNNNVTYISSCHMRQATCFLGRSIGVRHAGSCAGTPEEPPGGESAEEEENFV
Alpha-bungarotoxin (Bungarus multicinctus), sequence (P60615 whole entry, looked up): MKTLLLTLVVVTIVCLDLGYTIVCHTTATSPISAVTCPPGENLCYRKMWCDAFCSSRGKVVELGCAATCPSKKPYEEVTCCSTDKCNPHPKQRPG

For `CCCN1C(=O)[C@]2(COC(c3ccc(OCCCO)cc3)=N2)Cc2ccccc21`, the composite z-score in [1] is 1.08; in [2], 1.09; in test [3], 1.1; in test [5], 0.736; in [6], 1; in [7], -0.542. Further, the composite z-score in test [8] was 0.378; in [9], 0.0779; in test [10] it was 0.854; in test [11], 0.147; in test [13] it was -0.196; in test [14], 1.11. For the same molecule, the composite z-score in test [15] is 0.599; in test [16], -0.0462; in test [17], 0.118; in [18], 0.705; in test [19] it was 0.39; in test [20], 1.03. Also, the z-score was 0.409 (inactive) in [4] and 0.0172 in test [12].

As for `COC(=O)C[C@@H]1C[C@H](C)[C@]2(O1)C(=O)N(Cc1ccccc1)c1ccc(NC(C)=O)cc12`, the composite z-score was 0.0968 in test [1]; -0.148 in [2]; -0.448 in test [3]; 0.603 in [5]; 0.141 in test [6]; 0.324 in [7]. The composite z-score in test [8] is 0.389; in test [9], 0.355; in test [10], 0.4; in test [11], -0.654; in [13] it was 0.266; in test [14] it was -0.595. Moreover, the composite z-score in test [15] is -0.324; in test [16] it was -0.311; in test [17], -0.543; in test [18], 0.0034; in test [19] it was 0.458; in [20], -0.194. Moreover, the z-score in test [4] is 0.247 (inactive); in test [12] it was -0.249.

Consider `COc1ccc([Si](C)(C)[C@@H]2[C@@H](CC(=O)N(CCO)Cc3ccccc3)O[C@]3(C(=O)N(C)c4ccccc43)[C@H]2C)cc1`, for which the composite z-score in test [1] was 1.24; in test [2] it was 0.909; in [3], 0.0207; in [5] it was 1.05; in test [6], 1.16; in [7] it was 0.749. Also, the composite z-score amounted to 1.39 in [8]; 1.32 in test [9]; 1.16 in test [10]; 0.906 in [11]; 0.813 in test [13]; 0.773 in test [14]. For the same molecule, the composite z-score was -0.193 in [15]; -0.0721 in [16]; 0.366 in test [17]; 0.422 in test [18]; 0.44 in [19]; 0.805 in test [20]. In addition, the z-score is 0.841 (inactive) in test [4] and -3.95 in test [12].

Take `COc1ccc(C(O)C2C=CC3C(=O)NC(=O)C3N2Nc2ccccn2)cc1OCc1ccccc1` (stereo not given): the composite z-score was 0.524 in [1]; 0.0679 in test [2]; 0.668 in test [3]; -0.0457 in test [5]; 0.13 in test [6]; 0.208 in [7]. Also, the composite z-score is 0.187 in test [8]; -0.236 in test [9]; 0.557 in test [10]; -0.156 in [11]; -0.0932 in [13]; 0.916 in [14]. The composite z-score in [15] was 0.0805; in test [16], -0.15; in test [17], -0.0886; in test [18] it was 0.185; in test [19], 0.474; in [20], 0.251. Also, the z-score is 1.04 (inactive) in test [4] and -0.129 in test [12].

For the molecule `CCCNC(=O)[C@@H]1c2ccccc2C(=O)N(Cc2ccccc2)[C@H]1c1ccc(CO)cc1`, the composite z-score in test [1] is 0.405; in test [2], -0.0972; in test [3] it was 0.933; in test [5], -0.239; in [6], 0.0282; in test [7] it was -0.592. Besides, the composite z-score in test [8] was -0.637; in [9], -0.744; in test [10] it was -0.217; in test [11] it was 0.656; in [13] it was -0.595; in test [14], -0.0977. Besides, the composite z-score in [15] is -1.35; in test [16], -0.152; in test [17], -0.138; in test [18], -0.216; in test [19], 0.142; in [20] it was 0.918. Further, the z-score was 0.0373 (inactive) in test [4] and -0.481 in test [12].
